Where “and” joins values, the source holds several entries; their conditions need not be identical. Identical values can stand only once. Out of some 410,000 compounds screened, about 2,400 (0.59%) were called active. Rule as the data show it: active = max activation above about 30%; inactive = the rest. This excerpt belongs to a sample that is enriched for actives. Some compounds were tested as several samples or in several runs, with calls that do not always agree.
Target: D(3) dopamine receptor (Homo sapiens) (UniProt P35462)
Assay: qHTS of D3 Dopamine Receptor Agonist: qHTS; also: 0% is about no effect
Conditions: D3R DiscoveRx beta-arrestin cells, luminescence, 90 min; stronger effect = higher value
How it was run: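 Cells at 1500/well, incubated overnight, then treated with pinned compounds (dopamine as control) for 90 min at 37 degrees C. DiscoveRx reagent added for 30 - 60 minutes at room temperature; luminescence read.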

D(3) dopamine receptor (Homo sapiens), sequence (P35462 whole entry, looked up): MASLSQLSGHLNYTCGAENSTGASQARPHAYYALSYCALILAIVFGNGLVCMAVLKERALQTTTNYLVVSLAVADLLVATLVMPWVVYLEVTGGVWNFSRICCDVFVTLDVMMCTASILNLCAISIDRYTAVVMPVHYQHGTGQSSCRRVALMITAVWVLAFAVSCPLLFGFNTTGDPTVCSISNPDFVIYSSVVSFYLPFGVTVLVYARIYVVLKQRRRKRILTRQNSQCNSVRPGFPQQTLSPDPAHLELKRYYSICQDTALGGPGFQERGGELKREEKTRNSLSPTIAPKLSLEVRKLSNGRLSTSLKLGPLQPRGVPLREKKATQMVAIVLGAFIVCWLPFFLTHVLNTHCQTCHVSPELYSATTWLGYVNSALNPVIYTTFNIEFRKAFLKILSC

Row | SMILES | max activation
1 | CO/N=C(\C(=O)N[C@@H]1C(=O)N2C(C(=O)O)=C(C[N+]3(C)CCCC3)CS[C@H]12)c1csc(N)n1 | 2.02% (inactive)
2 | COc1ccc(N2CCN(C(=O)CSCc3nc(-c4ccccc4Cl)oc3C)CC2)cc1 | 13.9% (inactive)
3 | CCOCCn1c(C(C)C)nc2ccccc21 | -2.13% (inactive)
4 | Cc1ccc(C(=O)OCC(=O)NC2CCCCCCC2)cc1C | 1.29% (inactive)
5 | Cc1noc(C)c1C(=O)NC(C)c1ccc2c(c1)OCO2 (stereo unspecified) | 17.7% (inactive)
6 | COc1cccc(CNC(=O)CCc2nc(-c3ccc(C)cc3)no2)c1 | -0.491% (inactive)
7 | COc1ccc([C@H]2CC(=O)C=C(c3ccc(CO)cc3)C2)cc1 | 10.9% (inactive)
8 | COc1ccc(CCNC(=O)COc2cc(C)cc3oc(=O)c(C)c(C)c23)cc1OC | 42.4% (active)
9 | Cc1nc(CN(C)C(=O)CC2C(=O)NCCN2Cc2ccc(F)cc2)cs1 (stereo unspecified) | 0.365% (inactive)
10 | CCOC(=O)c1cnc(SCc2nc(N)nc(Nc3ccc(OC)cc3)n2)nc1N | 2.44% (inactive)
11 | Cc1ccc(-c2nc(COC(=O)c3c(C)noc3C)cs2)cc1 | 32.5% (active)
12 | Cc1ccc(CCNC(=O)C2CCN(c3nnc(-n4cccc4CNc4ccc(C)cc4)s3)CC2)cc1 | 56.2% (active)
13 | COC(=O)c1sccc1S(=O)(=O)N(CC(=O)Nc1ccc(C)c(F)c1)c1ccc(C)c(C)c1 | -2.21% (inactive)
14 | COc1ccc(NC(=O)CSc2nc3ncccc3[nH]2)c(OC)c1 | -5.62% (inactive)
15 | Cc1ccc(NC(=O)CN(C)C(=O)Cn2nnc(-c3ccccc3)n2)cc1 | 5.42% (inactive)
16 | O=C(Cn1c(-c2cccs2)cc2ccccc21)NCCc1ccc(Cl)cc1 | -7.79% (inactive)
17 | Fc1ccc2[nH]c3c(N4CCSCC4)ncnc3c2c1 | 42.3% (active)
18 | COc1ccc(CNC(=O)C(C)NCc2ccccc2Cl)cc1 (stereo unspecified) | -7.27% (inactive)
19 | CC(O)COc1ccccc1 (stereo unspecified) | 8.58% (inactive)
20 | O=C(CN1CCN(c2ccccn2)CC1)Nc1ccc(Br)cc1 | 45.2% (active)
21 | COc1cccc(C(=O)N(Cc2cccc(Cl)c2)Cc2ccco2)c1 | -11.4% (inactive)
22 | COc1ccc2ncc3c(-c4ccc(C)c(C)c4)nn(CC(=O)NC4CCCC4)c3c2c1 | -3.77% (inactive)
23 | COc1cc(/C=C2\Oc3ccc(C#Cc4ccc(O)cc4)cc3C2=O)cc(OC)c1 | 15.9% (inactive)
24 | CC1CCCCN1CC(=O)N1CCCc2c1c(=O)oc1ccc(OCc3ccccc3)cc21 (stereo unspecified) | -16.2% (inactive)
25 | NC(=O)c1ncn([C@@H]2O[C@H](CN=C3NS(=O)(=O)c4ccccc43)[C@@H](O)[C@H]2O)n1 | 40.4% (active)
26 | CCOC(=O)Cn1c(=O)n(-c2ccccc2OC)c2nc(-c3cccc(F)c3)nc(C(N)=O)c21 | 4.17% (inactive)

Row | SMILES | max activation
27 | Cc1ccc(N2C(=O)C(NC(=O)c3c(F)cccc3F)(C(F)(F)F)C3=C2CC(C)(C)CC3=O)cc1 (stereo unspecified) | -17.5% (inactive)
28 | COc1cccc(CNC(=O)C2CCC(CNS(=O)(=O)c3cccs3)CC2)c1 (stereo unspecified) | 2.62% (inactive)
29 | CCC(=O)N1CCc2cc(S(=O)(=O)NC(C(=O)Nc3ccc(C(C)=O)cc3)C(C)C)ccc21 (stereo unspecified) | -16.2% (inactive)
30 | O=C1CSc2ccc(S(=O)(=O)NCc3ccccc3)cc2N1 | -4.53% (inactive)
31 | O=C(CN1CCN(c2ccccn2)CC1)NCc1cccs1 | -2.33% (inactive)
32 | COc1ccccc1CNS(=O)(=O)c1cc(Br)cc2c1N(C(C)=O)C(C)C2 (stereo unspecified) | -15.9% (inactive)
33 | Cc1ccc(-n2nc(CO)c(C(=O)NCCc3ccccc3)n2)cc1 | 1.72% (inactive)
34 | COc1ccc(C2(C#N)CCC(C(=O)O)CC2)cc1OC1CCCC1 (stereo unspecified) | -0.732% (inactive)
35 | COC(=O)C1[C@H]2SC(C)(C)C(C(=O)OC)N2C(=O)N1Cc1nc2ccccc2s1 (stereo partly specified) | 37.5% (active)
36 | CC(=O)Nc1ccc(NC(=O)C2CCCN(S(=O)(=O)c3ccc4c(c3)CCCC(=O)N4)C2)cc1 (stereo unspecified) | 6.84% (inactive)
37 | CCn1c(C)c(C)c2cc(C(=O)N3CCN(c4cccc(C)c4C)CC3)ccc21 | 5.02% (inactive) and 95.9% (active)
38 | CCOc1ccc(CNC(=O)C2CCN(c3nnc(-n4cccc4CNc4ccc(C)cc4)s3)CC2)cc1OC | 1.82% (inactive)
39 | CCOc1ccccc1NC(=O)CCn1cnnn1 | 4.34% (inactive)
40 | Oc1ccc(-c2nc3ccc(Cl)cn3c2Nc2ccc3c(c2)OCO3)cc1 | 6.89% (inactive)
41 | COc1ccc(N2CCN(C(=O)CCSCc3ccccc3F)CC2)cc1 | 1.03% (inactive)
42 | NNc1nnc(Cc2ccncc2)c2ccccc12 | 4.9% (inactive)
43 | COC(=O)c1ccc(NC(=O)c2ccccc2NS(=O)(=O)c2ccccc2)cc1 | 34.2% (active)
44 | CCc1ccc(S(=O)(=O)c2nnn3c2nc(N2CCN(CC)CC2)c2sccc23)cc1 | 5.12% (inactive)
45 | CCOC(=O)c1c(NC(=O)/C=C/c2ccc(OC)cc2)sc2c1CCC(C)C2 (stereo unspecified) | 59.2% (active)
46 | CCOC(=O)c1[nH]cnc1C(=O)Nc1ccccc1C | 4.49% (inactive)
47 | CCOc1cccc(NC(=O)c2ccc(F)c(S(=O)(=O)N(CC)c3cccc(C)c3)c2)c1 | 6.21% (inactive)
48 | COc1ccc(OC)c2sc(N3CCN(C(=O)C4COc5ccccc5O4)CC3)nc12 (stereo unspecified) | -1.78% (inactive)
49 | CCOc1ccc(/C=C/C(=O)OCC(=O)c2ccccc2OC)cc1OC | 3.52% (inactive)
50 | COc1cc2c(cc1CNC[C@H]1O[C@@H](n3cnc(C(N)=O)n3)[C@H](O)[C@@H]1O)OCO2 | 4.9% (inactive)
51 | C=CCc1ccc(OCC(O)CN2CCN(Cc3ccccc3)CC2)c(OC)c1 (stereo unspecified) | -9.27% (inactive)
